Results filed as inconclusive are left out. Calls of active or inactive are those of the source. How the source made its calls: active means hit-call score of the fitted dose curve at least 0.9, where 1 is the maximum; inconclusive means response in the unintended direction; inactive means score below 0.9.
Read-out: organic anion transporter (SLCO1B1), SLCO1B1 (gene 10599)
Test: CLD_SLCO1B1_24hr: CellzDirect (CLD) Gene Expression Assay for organic anion transporter (SLCO1B1) at 24 hours (AID 2283690)
Method in brief: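 Primary human hepatocytes (two donor preparations) dosed daily for two days with chemicals at multiple concentrations, 0.2% DMSO vehicle. SLCO1B1 mRNA at 24 h measured by qNPA chemiluminescence; induction fitted relative to DMSO.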

Glyceraldehyde-3-phosphate dehydrogenase (Homo sapiens), sequence (P04406 whole entry, looked up): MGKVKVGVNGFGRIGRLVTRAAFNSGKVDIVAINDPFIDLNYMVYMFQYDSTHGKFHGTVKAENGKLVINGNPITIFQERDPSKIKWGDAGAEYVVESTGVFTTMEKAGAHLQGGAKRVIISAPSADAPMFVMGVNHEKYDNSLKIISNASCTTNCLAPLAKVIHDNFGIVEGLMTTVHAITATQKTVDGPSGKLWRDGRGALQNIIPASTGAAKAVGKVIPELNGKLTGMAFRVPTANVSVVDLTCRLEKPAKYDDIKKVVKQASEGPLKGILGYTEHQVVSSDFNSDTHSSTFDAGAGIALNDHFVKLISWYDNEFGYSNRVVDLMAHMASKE
Cytochrome P450 3A4 (Homo sapiens), sequence (P08684 whole entry, looked up): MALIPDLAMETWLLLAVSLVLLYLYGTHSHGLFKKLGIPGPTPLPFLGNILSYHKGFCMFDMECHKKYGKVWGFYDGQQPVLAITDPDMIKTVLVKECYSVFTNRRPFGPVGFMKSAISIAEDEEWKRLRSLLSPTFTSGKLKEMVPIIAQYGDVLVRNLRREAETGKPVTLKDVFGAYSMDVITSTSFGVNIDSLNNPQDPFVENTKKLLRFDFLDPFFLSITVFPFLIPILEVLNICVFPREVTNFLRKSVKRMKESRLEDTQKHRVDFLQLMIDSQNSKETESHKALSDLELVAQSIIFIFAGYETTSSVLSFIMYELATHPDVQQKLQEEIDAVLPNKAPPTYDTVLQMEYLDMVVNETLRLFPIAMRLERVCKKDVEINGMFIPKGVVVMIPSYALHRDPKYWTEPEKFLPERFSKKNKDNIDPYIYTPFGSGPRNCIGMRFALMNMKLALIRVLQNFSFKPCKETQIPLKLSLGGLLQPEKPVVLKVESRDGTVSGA

Row | SMILES | outcome
1 | CCOC(=O)[C@H](C)Oc1ccc(Oc2nc3ccc(Cl)cc3o2)cc1 | inactive
2 | c1ccc(Nc2ccccc2)cc1 | inactive
3 | CCCCOC(=O)[C@@H](C)Oc1ccc(Oc2ccc(C(F)(F)F)cn2)cc1 | inactive
4 | CCCCCCC(C)OC(=O)COc1nc(F)c(Cl)c(N)c1Cl (stereo not drawn) | inactive
5 | CCNc1nc(N)nc(Cl)n1 | inactive
6 | O=C(Nc1ccc([N+](=O)[O-])cc1Cl)c1cc(Cl)ccc1O | inactive
7 | COCCO | inactive
8 | CCCOC(=O)NCCCN(C)C | inactive
9 | COC(=O)c1cccc(C)c1S(=O)(=O)NC(=O)Nc1nc(OCC(F)(F)F)nc(N(C)C)n1 | inactive

Read-out: HMG-CoA synthase (HMGCS2), HMGCS2 (gene 3158)
Test: CLD_HMGCS2_24hr: CellzDirect (CLD) Gene Expression Assay for HMG-CoA synthase (HMGCS2) at 24 hours (AID 2283691)
Method in brief: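 Primary human hepatocytes from two donor preparations, dosed daily with fresh solutions; vehicle 0.2% DMSO, 24 h harvest. HMGCS2 mRNA quantified by qNPA with S1 nuclease digestion and chemiluminescence; gain fitted versus DMSO, cytotoxicity annotated by morphology.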

Row | SMILES | outcome | AC50
10 | c1ccc(Nc2ccccc2)cc1 | inactive | –
11 | CCCCOC(=O)[C@@H](C)Oc1ccc(Oc2ccc(C(F)(F)F)cn2)cc1 | inactive | –
12 | CCOC(=O)NCCOc1ccc(Oc2ccccc2)cc1 | inactive | –
13 | Oc1ccc(C(c2ccc(O)cc2)C(Cl)(Cl)Cl)cc1 | inactive | –
14 | CSC(=O)c1cccc2nnsc12 | – | 7.33 µM (active)
15 | OB(O)O | inactive | –
16 | N#CSCSc1nc2ccccc2s1 | inactive | –
17 | CCOC(=O)C(C)Oc1ccc(Oc2cnc3cc(Cl)ccc3n2)cc1 (stereo not drawn) | inactive | –
18 | CCCOC(=O)NCCCN(C)C | inactive | –

Read-out: Glyceraldehyde-3-phosphate dehydrogenase (Homo sapiens) (UniProt P04406)
Test: CLD_GAPDH_24hr: CellzDirect (CLD) Gene Expression Assay for Baseline Control (Glyceraldehyde 3-phosphate dehydrogenase) at 24 hours (AID 2283692)
Method in brief: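 Primary human hepatocytes (two donor preparations) dosed daily for two days, 0.2% DMSO vehicle; GAPDH mRNA measured at 24 h by qNPA chemiluminescence as a background control, gain-of-signal fitted against DMSO.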

Row | SMILES | outcome
19 | CCOC(=O)[C@H](C)Oc1ccc(Oc2nc3ccc(Cl)cc3o2)cc1 | inactive
20 | CCCCOC(=O)[C@@H](C)Oc1ccc(Oc2ccc(C(F)(F)F)cn2)cc1 | inactive
21 | CCCCCCC(C)OC(=O)COc1nc(F)c(Cl)c(N)c1Cl (stereo not drawn) | inactive
22 | CCNc1nc(N)nc(Cl)n1 | inactive
23 | Oc1ccc(C(c2ccc(O)cc2)C(Cl)(Cl)Cl)cc1 | inactive
24 | CSC(=O)c1cccc2nnsc12 | inactive
25 | CCCCCOC(=O)COc1cc(N2C(=O)C3=C(CCCC3)C2=O)c(F)cc1Cl | inactive
26 | COCCO | inactive
27 | OB(O)O | inactive
28 | N#CSCSc1nc2ccccc2s1 | inactive
29 | CCCOC(=O)NCCCN(C)C | inactive
30 | S=C(S)NCCNC(=S)S.[Mn+2].[S-]C([S-])=NCCN=C([S-])[S-].[Zn+2] | inactive
31 | COC(=O)c1cccc(C)c1S(=O)(=O)NC(=O)Nc1nc(OCC(F)(F)F)nc(N(C)C)n1 | inactive

Read-out: Cytochrome P450 3A4 (Homo sapiens) (UniProt P08684)
Test: CLD_CYP3A4_48hr: CellzDirect (CLD) Gene Expression Assay for xenobiotic metabolism (CYP3A4) at 48 hours (AID 2283698)
Method in brief: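 Primary human hepatocytes from two donor preparations dosed daily for two days with multiple chemical concentrations, 0.2% DMSO vehicle. CYP3A4 mRNA at 48 h by quantitative nuclease protection assay, chemiluminescence, positive fit versus DMSO; cytotoxicity flagged morphologically.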

Row | SMILES | outcome | AC50
32 | CCOC(=O)[C@H](C)Oc1ccc(Oc2nc3ccc(Cl)cc3o2)cc1 | inactive | –
33 | CCCN(CCC)c1c([N+](=O)[O-])cc(C(F)(F)F)c(N)c1[N+](=O)[O-] | – | 7.62 µM (active)
34 | c1ccc(Nc2ccccc2)cc1 | inactive | –
35 | CCCCOC(=O)[C@@H](C)Oc1ccc(Oc2ccc(C(F)(F)F)cn2)cc1 | inactive | –
36 | CCOC(=O)NCCOc1ccc(Oc2ccccc2)cc1 | inactive | –
37 | CCNc1nc(N)nc(Cl)n1 | inactive | –
38 | Oc1ccc(C(c2ccc(O)cc2)C(Cl)(Cl)Cl)cc1 | inactive | –
39 | CSC(=O)c1cccc2nnsc12 | inactive | –
40 | CCN(Cc1c(F)cccc1Cl)c1c([N+](=O)[O-])cc(C(F)(F)F)cc1[N+](=O)[O-] | – | 1.9 µM (active)
41 | CCCCCOC(=O)COc1cc(N2C(=O)C3=C(CCCC3)C2=O)c(F)cc1Cl | inactive | –
42 | CN(C)C(=O)Nc1ccc(Cl)c(Cl)c1 | inactive | –
43 | COCCO | inactive | –
44 | OB(O)O | inactive | –
45 | COC(=O)CSc1cc(N=c2sc(=O)n3n2CCCC3)c(F)cc1Cl | – | 4.08 µM (active)
46 | CCOC(=O)C(C)Oc1ccc(Oc2cnc3cc(Cl)ccc3n2)cc1 (stereo not drawn) | inactive | –
47 | COC(=O)c1cccc(C)c1S(=O)(=O)NC(=O)Nc1nc(OCC(F)(F)F)nc(N(C)C)n1 | – | 20 µM (active)
48 | CCCCC(CC)CN1C(=O)C2C3C=CC(C3)C2C1=O (stereo not drawn) | – | 20 µM (active)

Source: PubChem BioAssay (EPA / NIEHS)
